Screening results deposited in PubChem BioAssay by The Scripps Research Institute Molecular Screening Center.
MsrA inhibitor = bovine MsrA inhibition; inhibition, % at 15.5 µM; purified bovine MsrA, absorbance read-out; 360,000 tested, 0.75% active; AID 651718; in the data active = inhibition above about 4.5%;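 also: 0% = vehicle wells with enzyme and 100% = reference inhibitor wells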
MsrA act = activates bovine MsrA enzyme | purified bovine MsrA, absorbance read-out | activation, % at 10.6 µM | 360,000 tested, 0.3% active | AID 602163; in the data active = activation above about 7.5%;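 also: 0% = vehicle and 100% = reference activator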
PLC-gamma1 inh = PLC-gamma1 (human) inhibition, primary screen; P19174; purified PLC-gamma1, fluorogenic substrate, fluorescence; inhibition, % at 12.2 µM; 370,000 tested, 0.84% active; in the data active = inhibition above about 9.5%
PLCb3 inh = blocks human PLC-beta3 enzyme activity | 370,000 tested, 0.18% active | Purified PLC-beta3, fluorogenic substrate, fluorescence | Q01970 | inhibition, % at 12.2 µM | AID 720704; in the data active = inhibition above about 11%;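 also: 0% = median of compound wells on plate and 100% = full blocker control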
MsrA activ conf = bovine methionine sulfoxide reductase A activation confirmed | purified bovine MsrA, absorbance read-out | shares compounds with MsrA act | activation, % at 10.6 µM | AID 602270 | 1,000 tested, 12% active; in the data active = activation above about 4%;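 also: enzyme coupled to thioredoxin and thioredoxin reductase with NADPH; 0% = vehicle wells and 100% = reference activator wells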
Active calls of the source: *. A selection: hits, their analogues and other compounds. The true share with any hit is near 1.9%.

`O=c1[nH]c(CN2CCN(CCO)CC2)nc2ccccc12` gave MsrA inhibitor 1, MsrA act 8.9*, PLC-gamma1 inh 1, PLCb3 inh 2 and MsrA activ conf 0.
`CN(CCN1CCc2ccccc2C1)Cc1nc(Cc2ccccc2F)no1` gave MsrA inhibitor -2, MsrA act 15*, PLC-gamma1 inh -1, PLCb3 inh -3 and MsrA activ conf -2.
Screening CCC(C)(C)C1CCc2[nH]nc(C(=O)O)c2C1 (stereo unspecified) returned MsrA inhibitor 0, MsrA act -5, PLC-gamma1 inh 2 and PLCb3 inh 2.
CC1(C(=O)NS(=O)(=O)c2cccs2)CCN1C(=O)CC1CCCC1 (stereo unspecified) was read as MsrA inhibitor -1, MsrA act -13, PLC-gamma1 inh -2 and PLCb3 inh 2.
For O=C(NC1CCCC1)[C@@H]1CCCN1C(=O)[C@@H](NS(=O)(=O)c1ccc(F)cc1F)C1CCCCC1 the results were MsrA inhibitor 0, PLC-gamma1 inh 6 and PLCb3 inh 1.
Screening COc1ccc(NC(=O)c2ccc([N+](=O)[O-])cc2[N+](=O)[O-])c(OC)c1 returned MsrA inhibitor 2, MsrA act 11*, PLC-gamma1 inh 0, PLCb3 inh -2 and MsrA activ conf 1.
For CCN(Cc1ccccc1)C(=O)Cn1c(C(C)O)nc2ccccc21 (stereo unspecified) the results were MsrA inhibitor 2, MsrA act -1, PLC-gamma1 inh 3 and PLCb3 inh -1.
For COc1ccc([N+](=O)[O-])cc1NC(=O)C(C)c1ccccc1 (stereo unspecified) the results were MsrA inhibitor 1, MsrA act -4, PLC-gamma1 inh 4 and PLCb3 inh 3.
`O=C(CC1CCCCC1)Nc1ccc(-c2ccc3nncn3n2)cc1` gave MsrA inhibitor 0, MsrA act 7.7*, PLC-gamma1 inh -41, PLCb3 inh -78 and MsrA activ conf -1.
`CC(=O)NC(Cc1ccccc1C)C(=O)NC1CCN(c2nnnn2-c2ccccc2)CC1` (stereo unspecified) gave MsrA inhibitor 1, MsrA act 12*, PLC-gamma1 inh 4, PLCb3 inh -4 and MsrA activ conf -1.
`N#Cc1ccccc1NC(=O)CN1C(=O)NC(Cc2c[nH]c3ccccc23)C1=O` (stereo unspecified) gave MsrA inhibitor -1, MsrA act 8.0*, PLC-gamma1 inh -9, PLCb3 inh -11 and MsrA activ conf 5.4*.
`CCOc1ccc(S(=O)(=O)N2CCN(C(=S)NC3CC3)CC2)cc1` gave MsrA inhibitor -1, MsrA act -3, PLC-gamma1 inh 0 and PLCb3 inh 4.
`COc1ccc(-c2noc(N3CCC(C(=O)NCCCN4CCCC(C)C4)CC3)n2)cc1` (stereo unspecified) gave MsrA inhibitor -1, MsrA act 8.7*, PLC-gamma1 inh 0, PLCb3 inh -3 and MsrA activ conf 0.
Screening Cc1nnc(N/N=C\c2ccc(-c3ccccc3[N+](=O)[O-])o2)n1N returned MsrA inhibitor 2, MsrA act 17*, PLC-gamma1 inh -41, PLCb3 inh -60 and MsrA activ conf -6.
Screening O=C(Cc1cccs1)Nc1nc(-c2ccc(F)c(F)c2)cs1 returned MsrA inhibitor -1, MsrA act -1, PLC-gamma1 inh 0 and PLCb3 inh -3.
Screening CS(=O)(=O)c1ccc2nc(NC(=O)c3cc([N+](=O)[O-])cc([N+](=O)[O-])c3)sc2c1 returned MsrA inhibitor -1, MsrA act 11*, PLC-gamma1 inh 0, PLCb3 inh -7 and MsrA activ conf 0.
For CCOc1ccc(-c2cccc(NC(=O)COc3ccccc3)c2)nn1 the results were MsrA act 8.8* and MsrA activ conf 1.
`CCC(C)NC(=O)CSc1nnc(-c2cc(OC)c(OC)c(OC)c2)o1` (stereo unspecified) gave PLC-gamma1 inh 1 and PLCb3 inh 3.
For CN1C(=O)c2cc(NC(=O)Nc3ccc(F)c(F)c3)ccc2OC[C@H]2O[C@@H](CC(=O)O)CC[C@H]21 the results were PLC-gamma1 inh 0 and PLCb3 inh -1.
Screening CCOc1ccc(N2CC(C(=O)NCCCN3CCOCC3)CC2=O)cc1 (stereo unspecified) returned MsrA inhibitor 0, MsrA act 9.1*, PLC-gamma1 inh 1, PLCb3 inh 2 and MsrA activ conf -2.
For CCCCOC(=O)CCn1c(=S)oc2ccccc21 the results were MsrA inhibitor -1, MsrA act 21*, PLC-gamma1 inh 1, PLCb3 inh -1 and MsrA activ conf -2.
Screening CC1(C)CC(=O)C(C=Nc2ccc(N)cc2)=C(O)C1 returned MsrA inhibitor 3, MsrA act -3, PLC-gamma1 inh -1 and PLCb3 inh -11.
Screening CCOC(=O)C1CCCN(C/C=C/c2ccccc2[N+](=O)[O-])C1 (stereo unspecified) returned MsrA inhibitor 0, MsrA act 7.9*, PLC-gamma1 inh 1, PLCb3 inh 2 and MsrA activ conf -1.
For Cc1cc(=S)[nH]c(=S)[nH]1 the results were MsrA inhibitor 1, MsrA act 10*, PLC-gamma1 inh -1, PLCb3 inh -9 and MsrA activ conf 8.2*.
COc1ccc(-c2cc(NC(=O)Cc3c(C)[nH]c4ccccc34)ccc2Nc2cccnc2)cc1OC was read as MsrA inhibitor 1, PLC-gamma1 inh -3 and PLCb3 inh -1.
For O=C(CNc1ccc2ccccc2c1)N/N=C/c1ccc([N+](=O)[O-])o1 the results were MsrA inhibitor 2, MsrA act 8.3*, PLC-gamma1 inh -4, PLCb3 inh -6 and MsrA activ conf -1.
For Cc1ccc(COc2ccsc2-c2n[nH]c(=S)n2C)cc1 the results were MsrA inhibitor -1, MsrA act 0, PLC-gamma1 inh -6 and PLCb3 inh -8.
O=C(NC1(C(F)(F)F)N=C2SCCN2C1=O)C1CCCCC1 (stereo unspecified) was read as MsrA inhibitor -2, MsrA act 7.8*, PLC-gamma1 inh 1, PLCb3 inh 0 and MsrA activ conf -1.
For CCCCOCCCNC(=O)C[C@H]1C[C@@]2(C(=O)OC)C(=C[C@H](C3CCCC3)O[C@@H]2C)N(Cc2ccccc2)C1=O the results were MsrA inhibitor 1, PLC-gamma1 inh 0 and PLCb3 inh 1.
Screening CC1(C)OC(=O)C2=C(CC(CCc3ccccc3)OC2c2ccc(Cl)c(Cl)c2)O1 (stereo unspecified) returned MsrA inhibitor -1, PLC-gamma1 inh 1 and PLCb3 inh 1.
CCCCCCCCN1C(=O)[C@@H](CC(=O)N2CCCCC2)C[C@@]2(C(=O)OC)C1=C[C@H](C(C)(C)C)O[C@@H]2C was read as MsrA inhibitor 0, PLC-gamma1 inh -1 and PLCb3 inh 2.
Screening O=c1c2cc(F)ccc2sn1-c1ccccc1 returned MsrA inhibitor 0, MsrA act 15*, PLC-gamma1 inh 0, PLCb3 inh 1 and MsrA activ conf 9.8*.
For CC(C)CC1NC(=O)N(CC(=O)Nc2ccc3c(c2)OCCO3)C1=O (stereo unspecified) the results were MsrA inhibitor -1, MsrA act 13*, PLC-gamma1 inh -3, PLCb3 inh -7 and MsrA activ conf -4.
C[C@H](CO)N1C[C@H](C)[C@@H](CN(C)C(=O)Nc2ccc3c(c2)OCO3)Oc2c(NC(=O)Nc3ccc4c(c3)OCO4)cccc2C1=O was read as MsrA inhibitor -1, MsrA act -1, PLC-gamma1 inh -7 and PLCb3 inh -9.
